# Screening results deposited in PubChem by National Center for Advancing Translational Sciences (NCATS).
# ELG1 DNA repair = ELG1-dependent DNA repair inhibition. AID 504467. Potency, µM (doses to about 46.1 µM), actives largely listed as inhibitors. 330,000 compounds, 2.3% hits. HEK293T ELG1-luciferase reporter, luminescence, 16 h; DNA damage induced by 5-fluorouridine; note: nearly all actives have a fitted effect of over 55% in size
#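 HEK293T cells expressing luciferase-tagged ELG1 (2,000/well) received 5-Fluorouridine plus compound or DMSO for 16 hr at 37 °C. Luciferase was read by ONE-Glo luminescence after 30 min at room temperature.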
# Rab9 prom act = activators of Rab9 promoter. 320,000 compounds, 2.8% hits. AID 485297. Potency, µM (doses to about 9.22 µM), most hits filed as activators. Huh7 Rab9 promoter-luciferase reporter, luminescence, 24 h; note: nearly all actives have a fitted effect of over 60% in size
#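 Luminescence from Amplite-detected luciferase (10 minutes, ambient) reports Rab9 promoter activation. Before that, stable Rab9-luciferase Huh7 cells (1500/well, reduced-serum OP-MEM I plus 10% FBS) were exposed to compound for 24 hours at 37C.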
# FLuc modulator = firefly luciferase modulation, counter-screen for miR-21 project; P08659; purified FLuc, Km substrates, luminescence inhibition; Potency, µM (series often up to 57.5 µM), most hits filed as inhibitors; 360,000 compounds, 6.9% hits; note: nearly all actives have a fitted effect of over 55% in size
# Target sequence (P08659 whole entry, looked up): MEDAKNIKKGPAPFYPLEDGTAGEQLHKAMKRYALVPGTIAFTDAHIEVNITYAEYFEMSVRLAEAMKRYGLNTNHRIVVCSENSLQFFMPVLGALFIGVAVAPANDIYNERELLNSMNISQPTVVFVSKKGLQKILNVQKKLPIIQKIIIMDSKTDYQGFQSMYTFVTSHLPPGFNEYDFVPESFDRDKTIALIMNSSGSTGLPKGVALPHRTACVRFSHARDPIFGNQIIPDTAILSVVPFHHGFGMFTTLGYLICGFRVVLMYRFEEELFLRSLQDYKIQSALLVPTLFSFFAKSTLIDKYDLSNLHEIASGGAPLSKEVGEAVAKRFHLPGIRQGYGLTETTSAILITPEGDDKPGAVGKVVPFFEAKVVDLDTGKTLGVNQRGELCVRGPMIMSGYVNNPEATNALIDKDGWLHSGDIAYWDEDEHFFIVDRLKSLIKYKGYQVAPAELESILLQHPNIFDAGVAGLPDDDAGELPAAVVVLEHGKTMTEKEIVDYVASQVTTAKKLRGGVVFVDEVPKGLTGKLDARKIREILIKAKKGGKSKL
#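 Purified P. pyralis luciferase (10nM final) with 10uM D-luciferin and 10uM ATP (Km levels) in 50mM Tris acetate pH 7.5, 10mM Mg acetate, 0.01% Tween-20, 0.05% BSA; qHTS 6-point titration, ~60 µM downward; luminescence read.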
# ELG1 genotoxic = genotoxicity induction in ELG1-luciferase HEK293T cells; HEK293T ELG1-luciferase reporter, luminescence, 16 h; Potency, µM (doses to about 46 µM), actives largely listed as activators; 330,000 compounds, 1.3% hits; AID 504466; note: nearly all actives have a fitted effect of over 60% in size
#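 Screening used a luciferase reporter fused to human ELG1 in HEK293T cells. Luminescence was read on a CCD plate imager after 16 hr exposure and 30 min ONE-Glo incubation.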
# SMN2 splice enh = SMN2 splice variant enhancement; Potency, µM (titrated, usually from 46.1 µM), most hits filed as activators; HEK293 SMN2-luciferase splicing reporter, luminescence, 30-36 h; 210,000 compounds, 2.8% hits; note: nearly all actives have a fitted effect of over 55% in size
#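 HEK293 cells carry an SMN2 […]–luciferase reporter in which exon 7 inclusion puts luciferase in frame. Cells were plated 10-12 h before compound addition, then incubated 30-36 h at 37C. ONE-Glo luminescence was read; sodium butyrate at 4.5 mM final served as control.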
# NPC1 prom act = activators of NPC1 promoter. Huh7 NPC1 promoter luciferase reporter, 24 h. Potency, µM (series often up to 9.22 µM), most hits filed as activators. 320,000 compounds, 2.4% hits. AID 485313; note: nearly all actives have a fitted effect of over 60% in size
#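 Compounds in DMSO were transferred onto Huh7 NPC1-luciferase reporter cells pre-incubated 2 h; after 24 h at 37 °C, Amplite reagent was dispensed and luminescence recorded 10 min later.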
# Numbers stand for hits; . = inactive; ? = inconclusive; / = no result given; [ ] = dose if it differs, or a comment. In the library only some 9.2% were active in any assay of this set; here they are far more common. Calls come from the whole dose curve; as a rule, active = well fitted curve in the direction sought with a large enough effect; inconclusive = small, poorly fitted or top-dose-only effect, or another doubt; inactive = no such curve, though single readings can be large; an effect the other way counts as inactive or inconclusive.
SMILES,ELG1 DNA repair,Rab9 prom act,FLuc modulator,ELG1 genotoxic,SMN2 splice enh,NPC1 prom act
Cc1ccc(SCc2nc(-c3ccccn3)no2)cc1,?,?,.[2.3 µM],?,?,?
O=C(Nc1ccc(Br)cc1Cl)c1ccc2c(=O)n3c(nc2c1)CCC3,?,3.5µM,21µM,6.5µM,/,3.5µM
COC(=O)c1cnc(NCc2ccc(F)cc2)c2ccccc12,/,/,.,/,/,/
CCOC(=O)C1CCN(C(=O)c2cc3cc4cc(OC)ccc4nc3o2)CC1,?,3.2µM,?,.,11µM,?
O=C(/C=C/c1ccc2ccccc2n1)c1cc(Br)ccc1O,?,.,8.5µM,.,/,.
Cc1nc2ccccn2c1-c1ccnn1S(=O)(=O)c1ccc(F)cc1,18.3µM,.,.,.,/,.
C(=C\n1nnc2ccccc21)/c1ccccn1,?,1.12µM,4.26µM,?,/,2µM
COc1ccc(CNC(=O)COC(=O)c2cccs2)cc1,.,.,24µM,.,/,.
CN1CCN(c2ccc(NC(=O)c3ccc([N+](=O)[O-])o3)cc2Cl)CC1,?,?,9.53µM,?,/,?
CNc1ncnc2c1ncn2[C@@H]1O[C@H](CO)[C@@H](O)[C@H]1O,?,.,.,16µM,.,.
COc1ccc(NC(=O)c2ccccc2NC(=O)NC2CCCCC2)cc1,?,.,5.36µM,.,.,.
S=C(Nc1cccnc1)Nc1cccc2cnccc12,.,.,?,.,.,.
Fc1cccc(NCc2cccn2-c2nnc(N3CCOCC3)s2)c1,/,/,.,/,/,/
CN(C)c1ccc(-c2nnc(-c3ccc(S(=O)(=O)C(F)F)cc3)o2)cc1,.,.,.,.,.,?
O=C(O)COCC(=O)Nc1ccc(-n2nc(C(F)(F)F)cc2-c2cccs2)cc1,.,.,.,.,/,.
Cc1ccc(C(=O)Nc2cccc(S(=O)(=O)N3CCCCC3)c2)cc1[N+](=O)[O-],11.2µM,.,.,.,/,.
CCCCn1c(/N=C/c2ccc3c(c2)OCO3)nc2ccccc21,.,.,8.49µM,.,.,.
Cc1ccc(NC(=O)N/C=C/c2ccc(Cl)cc2)cc1,.,/,.,.,.,?
Cc1cccc(CC2C(=O)Nc3ccccc32)c1 (stereo not drawn),/,/,.,/,/,/
O=C(c1cccc(C(=O)N2CCN(Cc3ccccc3)CC2)c1)N1CCN(Cc2ccccc2)CC1,?,.,.,.,.,.
CCOC(=O)c1ccc(N2Cc3ccccc3C2)cc1O,?,?,8.5µM,?,/,.
COc1ccc(N=Nc2nc3ccc(Br)cc3n2C)cc1,?,2.51µM,0.379µM,.,?,2.82µM
CC1(C)C(=O)Nc2ccccc2N1C(=O)COC(=O)Cc1ccc(Cl)c(Cl)c1,.,/,/,.,/,/
O=S1(=O)N=C(Nc2ccc(N3CCOCC3)c(Cl)c2)c2ccccc21,.,3.5µM,5.4µM,?,13µM,?
COc1ccc(C(=O)Nc2ccc3oc(Cc4ccc(Cl)cc4)nc3c2)cc1OC,21µM,.,.,.,.,.
SMILES,ELG1 DNA repair,Rab9 prom act,FLuc modulator,ELG1 genotoxic,SMN2 splice enh,NPC1 prom act
CCc1c(C)nc(Nc2nc(C)c3ccc(OC)cc3n2)[nH]c1=O,?,?,?,?,.,.
CN(C)c1ccc(Nc2nc3ccccc3n3nnnc23)cc1,/,/,6.7µM,/,.,/
COc1ccc(C)cc1NC(=O)C(=O)NCCc1sc(-c2ccc(Cl)cc2)nc1C,/,/,.,/,/,/
COc1cc(OC)cc(C(=O)N[C@H](C(=O)NCc2ccco2)C(C)C)c1,.,.,.,.,.,.
COc1cc(/C=C(/C#N)c2nc(-c3cc4ccccc4oc3=O)cs2)ccc1O,/,/,?,/,.,/
O/C(=C\c1nc2ccccc2[nH]1)c1cccs1,?,3.98µM,13.5µM,?,/,3.55µM
Cc1ccc(-c2cc3c(nn2)-c2ccccc2C3=O)cc1,?,?,0.076µM,?,/,?
